The subject of the first test is RARa homodimer (NR concentration 270 nM). Kind of test: PBM binding z-score (relative to random genomic background probes); higher = stronger binding; sequences stand for … in GC…GCGATTGACAGCGTAGAATGAAGG
The method in brief: (§1)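 Each nuclear receptor dimer, without ligand, was incubated for 1 h on custom Agilent 4×180K protein-binding microarrays. Binding was detected with antibodies against each partner (one per run), and scanned fluorescence was regression-normalized. The binding z-scores are referenced to random human genomic background probes.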
Consider AAATGTAGGTTATCGGGTCATTCAGTTTGCGCAT, for which the PBM binding z-score is 1.36.
TCTTGTAGATCAACAGGAGGTAAAGAAAGATCGA displayed a PBM binding z-score of -0.132.
Still for that read-out and setting: then CCTTACGGGTCACGAGGTTATGGCACGACGAGCG, with 0.689; and CCTCGGAGGACAGAAGATCAGAGCTGTCCGCTTT, with -0.276; and TTACCAAGGCGAGCTGAGGTCGTTGATCCAACTC, with -0.628.
The sequence TCTAGTAGATCAGCAGGTTAAGAAAGCTGGCCAA had a PBM binding z-score of -0.353.
In turn, GCGACTGGGGCATCAGCAGGTTACGATAACTTAA returned a PBM binding z-score of -0.452.
For CGAACTAGGTCATCCAGGACAGTAAATACATTGA, the PBM binding z-score worked out at 0.413.
With ACTATTAGTTGAGACGAAGGCAACCGATAGGTTG, the PBM binding z-score worked out at 0.662.
Same read-out and setting: then TCGAGTTGGTTAGTCGGGGCATTCAGCCAACATA, with -0.783; and TAGCCTAGGTCATTCAGGGGCCTGTATAGAAAGC, with -0.792; and TAGCCAAGGTCATGGGCCAGTATACCACGCGAAC, with 0.369.
Still for that read-out and setting: then TCTAGTTGGGCACGGAGGTCACACACGACGGGTA, with 0.793; and ATCTCTAGGTAAAGTACAGTGAAAGATCGATAGA, with 1.59; and GTACCAAGATGAATAGGTCGTTGATGAGTAGGCG, with 0.21.
CGAACTAGGTCCGAACAGGACAGTGAAGGATGAT came in with a PBM binding z-score of -0.281.
Consider CTCGAAAGGTCGTTCTCAGGTGAGTATACCAAAC, for which the PBM binding z-score was -0.0759.
Regarding CAAACTAAGTCAAGGTCAAAGTCGGTTTGTGCCA, the PBM binding z-score amounted to 1.46.
GTTGCTAGGTCAGGTTGGTCAGCTAACGGGTACG gave a PBM binding z-score of 0.798.
On to CCAACGAGGGCATGAGTTGATAGCAAATGCCGAT, for which the PBM binding z-score was -0.402.
Consider TCTTGTAGATCGGCAGGTTAAGAAAGCTGGCCAA, for which the PBM binding z-score is -0.734.
The same measure, in the same setting: then TCGAGTAGGTTAGGGGCATTCAAAATGGCGTCGA, with 0.0472.
Sequence TAGCCTAGGTCATTCAGGGGCCAGTCTAGAAAGC showed a PBM binding z-score of -0.518.
The same measure, in the same setting: then TCTCCTAGGTCAGTTGGTCAGCTAACGAGCTGCC, with 0.238; and ATCGAAAGGTCGTGAGGTGAGTGTACAGAAAGGC, with 1.08; and CGTCAAAGTTCAAGGTAACGGAACAGAAAGCAGC, with 1.04.
As to ACTATTAGTTGAGACGAGGGCAAACGATAGGTTG, the PBM binding z-score came to 0.392.
On to TCGAGTAGGTTAGGGGCTTTCAGAATGGCGTCGA, for which the PBM binding z-score worked out at 0.102.
Turning to CGAGCTAGGTCAAGGACAGTGAATCTCCGCACGC, the PBM binding z-score was 0.121.
ATCTCTAGGTAAGAAGTTCAGTGAAAGAGAGGAC gave a PBM binding z-score of 0.598.
Sequence TTACCAAGGGGAGCTGAGGTCGTTGATCCAACTC had a PBM binding z-score of -0.882.
For the sequence ACAGACAGTTGAGTGAAGGTAACTCAGCTGGACG, the PBM binding z-score was -0.00601.
On to TCTCGGAGGACACGTAAGGTCAGAGCTCGACATC, for which the PBM binding z-score came out at 0.0447.
On to ATCTCTAGGTAACAAGTTAAGTGAAAGAGAGGAC, for which the PBM binding z-score worked out at 0.894.
CTCGAAAAGTCGTGCTCAGGTGAGTATACCAAAC displayed a PBM binding z-score of -0.119.
Same read-out and setting: as for TGAATGAGGTTATAAGCTCAGGGAACGTTGCAAA, the figure is -1.17.
AGAATGAGGTTATAAAGATCAGGGAATTGCGGTC came in with a PBM binding z-score of 0.211.
Same read-out and setting: then CAAACTAGGTCACCGGAAGGTCAACGTCCGCATG, with 2.46; and ATAGGTAGGTTAGCTGGGGTCATTCAGACTAGGC, with 1.73.
In turn, TCTATTAGTTGACTAGGGCAACCGAAACAGCGGA returned a PBM binding z-score of 0.68.

Another test concerns RARb:RXRa (NR concentration 270 nM, RXRa partner concentration 90 nM). The test is described as above. The method in brief: as §1
In the case of AAATGTAGGTTATCGGGTCATTCAGTTTGCGCAT, the PBM binding z-score came to 2.68.
TCTTGTAGATCAACAGGAGGTAAAGAAAGATCGA displayed a PBM binding z-score of -0.124.
The sequence CCTTACGGGTCACGAGGTTATGGCACGACGAGCG came in with a PBM binding z-score of 4.51.
CCTCGGAGGACAGAAGATCAGAGCTGTCCGCTTT yielded a PBM binding z-score of 0.386.
Same read-out and setting: as for TTACCAAGGCGAGCTGAGGTCGTTGATCCAACTC, the figure is 0.286; as for TCTAGTAGATCAGCAGGTTAAGAAAGCTGGCCAA, 0.266.
In the case of GCGACTGGGGCATCAGCAGGTTACGATAACTTAA, the PBM binding z-score came to 0.866.
As to CGAACTAGGTCATCCAGGACAGTAAATACATTGA, the PBM binding z-score stood at 3.89.
As for ACTATTAGTTGAGACGAAGGCAACCGATAGGTTG, the PBM binding z-score was -0.23.
With TCGAGTTGGTTAGTCGGGGCATTCAGCCAACATA, the PBM binding z-score came out at 0.122.
TAGCCTAGGTCATTCAGGGGCCTGTATAGAAAGC: the PBM binding z-score turned out to be 3.52.
As to TAGCCAAGGTCATGGGCCAGTATACCACGCGAAC, the PBM binding z-score is 5.36.
For TCTAGTTGGGCACGGAGGTCACACACGACGGGTA, the PBM binding z-score was 3.36.
In the case of ATCTCTAGGTAAAGTACAGTGAAAGATCGATAGA, the PBM binding z-score was found to be 0.586.
Same read-out and setting: as for GTACCAAGATGAATAGGTCGTTGATGAGTAGGCG, the figure is 0.0592; as for CGAACTAGGTCCGAACAGGACAGTGAAGGATGAT, -0.345.
Sequence CTCGAAAGGTCGTTCTCAGGTGAGTATACCAAAC had a PBM binding z-score of 3.71.
On the same count and under the same terms, as for CAAACTAAGTCAAGGTCAAAGTCGGTTTGTGCCA, the figure is 4.13; as for GTTGCTAGGTCAGGTTGGTCAGCTAACGGGTACG, 3.4.
CCAACGAGGGCATGAGTTGATAGCAAATGCCGAT: the PBM binding z-score worked out at 1.69.
For the sequence TCTTGTAGATCGGCAGGTTAAGAAAGCTGGCCAA, the PBM binding z-score is 0.257.
Consider TCGAGTAGGTTAGGGGCATTCAAAATGGCGTCGA, for which the PBM binding z-score is 1.24.
TAGCCTAGGTCATTCAGGGGCCAGTCTAGAAAGC showed a PBM binding z-score of 3.75.
Regarding TCTCCTAGGTCAGTTGGTCAGCTAACGAGCTGCC, the PBM binding z-score came out at 3.52.
Turning to ATCGAAAGGTCGTGAGGTGAGTGTACAGAAAGGC, the PBM binding z-score worked out at 4.04.
On the same count and under the same terms, as for CGTCAAAGTTCAAGGTAACGGAACAGAAAGCAGC, the figure is 5.07; as for ACTATTAGTTGAGACGAGGGCAAACGATAGGTTG, 0.841.
In turn, TCGAGTAGGTTAGGGGCTTTCAGAATGGCGTCGA came in with a PBM binding z-score of 0.395.
For CGAGCTAGGTCAAGGACAGTGAATCTCCGCACGC, the PBM binding z-score was 3.74.
The sequence ATCTCTAGGTAAGAAGTTCAGTGAAAGAGAGGAC yielded a PBM binding z-score of 1.49.
Sequence TTACCAAGGGGAGCTGAGGTCGTTGATCCAACTC had a PBM binding z-score of 0.604.
The same measure, in the same setting: then ACAGACAGTTGAGTGAAGGTAACTCAGCTGGACG, with -0.0285; and TCTCGGAGGACACGTAAGGTCAGAGCTCGACATC, with 3.41.
Same read-out and setting: as for ATCTCTAGGTAACAAGTTAAGTGAAAGAGAGGAC, the figure is 0.723; as for CTCGAAAAGTCGTGCTCAGGTGAGTATACCAAAC, 0.264; as for TGAATGAGGTTATAAGCTCAGGGAACGTTGCAAA, 1.04.
AGAATGAGGTTATAAAGATCAGGGAATTGCGGTC yielded a PBM binding z-score of 1.32.
CAAACTAGGTCACCGGAAGGTCAACGTCCGCATG gave a PBM binding z-score of 5.38.
Same read-out and setting: then ATAGGTAGGTTAGCTGGGGTCATTCAGACTAGGC, with 3.2; and TCTATTAGTTGACTAGGGCAACCGAAACAGCGGA, with 0.994.

The values are drawn from the supplement of paper PMC6555819.
